Source: PubChem BioAssay
PK Bst – modulators of Bacillus stearothermophilus pyruvate kinase; purified pyruvate kinase, luminescence ATP production; ribose 5-phosphate activator present at AC10; Potency, µM; 1.2% of 51,000 active; in the data active = potency below about 11 µM; inconclusive = mostly about 12 µM to 25 µM;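 the screen sought inhibitors and activators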
GFP derepression – epigenetic modulators derepressing GFP locus in mouse cells; mouse C127i GFP locus derepression, cytometry, 30 h; Potency, µM (doses to about 46.1 µM); 0.09% of 68,000 active; AID 597
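Locus derepression in mouse mammary C127i cells whose integrated CMV-GFP reporter is normally silent; GFP expression after 30 h compound treatment was quantified by counting fluorescent cells.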
Luciferase inh – inhibitors of firefly luciferase. purified firefly luciferase, luminescence, 8 min. 2.2% of 72,000 active. P08659. Potency, µM (top dose mostly 57.1 µM), usual class: inhibitors; also: nearly all actives have a fitted effect of over 40% in size
Target sequence (P08659 whole entry, looked up): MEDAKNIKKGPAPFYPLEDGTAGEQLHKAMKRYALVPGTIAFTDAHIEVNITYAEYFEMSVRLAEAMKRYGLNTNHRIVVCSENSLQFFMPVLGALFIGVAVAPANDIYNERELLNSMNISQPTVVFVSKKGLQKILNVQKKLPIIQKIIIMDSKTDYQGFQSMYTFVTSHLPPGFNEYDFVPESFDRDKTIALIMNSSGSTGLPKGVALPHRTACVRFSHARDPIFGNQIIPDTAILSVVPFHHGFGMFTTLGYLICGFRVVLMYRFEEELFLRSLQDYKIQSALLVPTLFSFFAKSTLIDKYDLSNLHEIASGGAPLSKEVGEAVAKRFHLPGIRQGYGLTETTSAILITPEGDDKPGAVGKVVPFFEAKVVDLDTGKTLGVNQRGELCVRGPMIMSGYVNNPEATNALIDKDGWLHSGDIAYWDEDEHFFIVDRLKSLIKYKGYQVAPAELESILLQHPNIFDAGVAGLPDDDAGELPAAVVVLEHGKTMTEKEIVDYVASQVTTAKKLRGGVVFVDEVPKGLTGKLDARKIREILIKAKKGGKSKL
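Here, luciferase activity is measured as luminescence following an 8 min room-temperature reaction at 10 uM ATP, pH 7.2. Every library sample is titrated.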
HBB splicing – modulators of hemoglobin beta chain splicing; HBB splicing reporter cell assay, activation; EGFP reporter with mutant IVS2-654 intron; response scale: normalised to 500 nM splice-correcting PNA; Potency, µM (doses to about 46.1 µM), hits mostly activators; 0.06% of 65,000 active
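Compounds were applied for 2 days to HeLa EGFP-654 cells, 500/well in Optimem with 2% FCS. The reporter's EGFP is disrupted by mis-splicing of beta-globin intron IVS2-654. Readout: summed well GFP fluorescence from 488 nm laser scanning; reference was 500 nM antisense […] 654 PNA.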
Ub-GFP proteasome – ubiquitin-GFP accumulation via proteasome inhibition | 67,000 tested, under 10 active | AID 526 | Ubiquitin-GFP reporter cells, proteasome inhibition, GFP fluorescence; response scale: untreated = 0%, 10 µM MG-132 = 100% | Potency, µM (series often up to 45.9 µM), most hits filed as activators; active = well fitted activation curve with a large enough effect, not every such curve was filed as active; inconclusive = small, poorly fitted or top-dose-only effect, or another doubt; inactive = no such curve, though single readings can be large or run the other way
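U2OS cells expressing ubiquitin(G76V)-GFP, seeded overnight in 0.5% FBS medium, then treated 4 hr at 37 C across 46 uM to 2.9 nM. GFP-positive cells counted by laser cytometry (488 ex/515 em); %activity scaled between basal and 10 uM MG-132.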
Hits are given with their value; ! = a repeat was not active; [ ] = dose if it differs, or a comment. Rows were chosen to be rich in hits. Some 2.6% of all compounds tested hit in one or more screens of this group. Unless noted, calls follow the shape of the dose curve; as a rule, active = well fitted curve in the direction sought with a large enough effect; inconclusive = small, poorly fitted or top-dose-only effect, or another doubt; inactive = no such curve, though single readings can be large; an effect the other way counts as inactive or inconclusive.

`CC1(C)Cc2nc3sc4c(SCC(=O)NCc5ccco5)ncnc4c3cc2CO1` gave PK Bst inactive, GFP derepression inactive, Luciferase inh 5µM, HBB splicing inactive and Ub-GFP proteasome inactive.
CCOc1ccc(-c2nnc(N(CC)C(=O)C3CCC3)s2)cc1 was read as PK Bst inconclusive, GFP derepression inactive, Luciferase inh 16µM, HBB splicing inactive and Ub-GFP proteasome inactive.
Cc1cc(NC(=O)CSc2ccc(-c3nc4cc(C)c(C)cc4[nH]3)cn2)no1 was read as PK Bst inactive, GFP derepression inconclusive, Luciferase inh 0.32µM, HBB splicing inactive and Ub-GFP proteasome inactive.
Screening CC(=O)OC[C@@H]1O[C@@H](O/N=C2/C[C@@H](O)[C@@H](O)[C@@H]3[C@H]4C(=O)N(c5ccc(F)cc5F)C(=O)[C@@H]4CC[C@H]23)[C@H](OC(C)=O)[C@H](OC(C)=O)[C@@H]1OC(C)=O returned Luciferase inh inactive[11.4 µM] and HBB splicing inactive[9.22 µM].
CCc1ccc2oc(-c3cc(N)ccc3Cl)nc2c1 was read as PK Bst 2.87, GFP derepression inactive, Luciferase inh 2.51µM and Ub-GFP proteasome inactive.
For c1ccc(OCCSc2nnc3sc4ccccc4n23)cc1 the results were PK Bst inconclusive, GFP derepression inactive, Luciferase inh 25µM, HBB splicing inactive and Ub-GFP proteasome inactive.
For OCCOCCNc1ncnc2c1cnn2-c1ccc(Cl)cc1 the results were PK Bst 11, GFP derepression inactive and Luciferase inh 10µM.
`Cc1csc(SCc2nnc(-c3ccccc3Br)o2)n1` gave GFP derepression inactive, Luciferase inh 20µM, HBB splicing inactive and Ub-GFP proteasome inactive.
For COc1ccc(-c2cc(O)cc(O)c2)cc1 the results were PK Bst inconclusive, GFP derepression inactive, Luciferase inh 15.8µM, HBB splicing inactive and Ub-GFP proteasome inactive.
CC1=C(C(=O)Nc2cccnc2)C(c2cccnc2)n2nc(-c3cccs3)nc2N1 (centres undefined) was read as PK Bst inactive, GFP derepression inactive, Luciferase inh inactive, HBB splicing inactive and Ub-GFP proteasome inactive.
`C=C(c1cccc2ccccc12)P(=O)(O)O` gave PK Bst 0.17, GFP derepression inactive, Luciferase inh inactive, HBB splicing inactive and Ub-GFP proteasome inactive.
COC(=O)C/C=C\[C@@H](C)[C@@H](/C=N\OC[C@@H](O)[C@H]1O[C@H]2OC(C)(C)O[C@H]2[C@@H]1O)OC was read as Luciferase inh inactive[11.4 µM] and HBB splicing inactive[9.22 µM].
NCCN1C(=O)c2ccccc2[C@@]1(O)c1ccc(Cl)cc1 was read as GFP derepression inactive[9.22 µM], Luciferase inh inactive[11.4 µM], HBB splicing inactive[9.22 µM] and Ub-GFP proteasome inactive[9.17 µM].
For CCCn1c(-c2ccc(F)cc2)nc2c(NC3CC4CCC(C3)N4C)nc(C)nc21 (centres undefined) the results were HBB splicing inactive and Ub-GFP proteasome inactive.
Screening NC(=O)c1ccc(-c2ncc(-c3ccccc3)o2)cc1 returned PK Bst 4, GFP derepression inactive, Luciferase inh 13µM, HBB splicing inactive and Ub-GFP proteasome inactive.
`O=C(c1cc(-c2ccc3c(c2)OCO3)on1)N1CCOCC1` gave PK Bst inconclusive, GFP derepression inactive, Luciferase inh 7.94µM, HBB splicing inactive and Ub-GFP proteasome inactive.
Screening COc1ccc(-c2cc3nc4n(c(=O)c3s2)CCC4)cc1 returned PK Bst 3.85, GFP derepression inactive, Luciferase inh 2.51µM, HBB splicing inactive and Ub-GFP proteasome inactive.
For Cc1nnc(SC(C)C(=O)Nc2ccc3c(c2)OCCO3)s1 (centres undefined) the results were PK Bst inactive, GFP derepression inactive, Luciferase inh inactive, HBB splicing inactive and Ub-GFP proteasome inactive.
COc1ccc(-n2nc(C(=O)NCC(=O)N3CCN(c4ccccn4)CC3)c3ccccc3c2=O)cc1 was read as PK Bst 8.2, GFP derepression inactive, Luciferase inh 3.2µM, HBB splicing inactive and Ub-GFP proteasome inactive.
Screening c1ccc(-c2nnc(-c3ccccn3)nn2)nc1 returned PK Bst 7.06, GFP derepression inactive, Luciferase inh inconclusive, HBB splicing inactive and Ub-GFP proteasome inactive.
`O=C(c1cc(-c2cccc(O)c2)on1)N1CCCCC1` gave GFP derepression inactive, Luciferase inh 15.8µM, HBB splicing inactive and Ub-GFP proteasome inactive.
Screening Cn1c(SCc2nc3ccccc3n2CCO)nc2ccccc21 returned PK Bst inactive, GFP derepression inactive, Luciferase inh inactive, HBB splicing inactive and Ub-GFP proteasome inactive.
`CCn1nc(NC(=O)c2cccnc2)c2cc3cccc(C)c3nc21` gave PK Bst inactive, GFP derepression inactive, Luciferase inh inactive, HBB splicing inactive and Ub-GFP proteasome inactive.
For Cc1ccc(N2C(=O)c3ccccc3C2O)nc1 (centres undefined) the results were Luciferase inh 6.3µM, HBB splicing inactive and Ub-GFP proteasome inactive.
COC(=O)[C@@H]1[C@@H]2C[C@H]3c4[nH]c5ccccc5c4CCN3C[C@@H]2CC[C@@H]1O was read as GFP derepression inactive[9.22 µM], Luciferase inh inactive[11.4 µM], HBB splicing inactive[9.22 µM] and Ub-GFP proteasome inactive[9.17 µM].
Cc1cnc(CNc2nc(-c3ccccc3C(F)(F)F)nc3ccccc23)cn1 was read as GFP derepression inactive[9.22 µM], Luciferase inh inactive[2.29 µM], HBB splicing inactive and Ub-GFP proteasome inactive.
Screening CCc1ccc2oc(-c3cc(N)ccc3O)nc2c1 returned PK Bst 1.24, GFP derepression inactive, Luciferase inh 1µM, HBB splicing inactive and Ub-GFP proteasome inactive.
`Cc1nnc(SCc2nnc(-c3ccccc3Br)o2)n1-c1ccccc1` gave PK Bst inactive, GFP derepression inactive, Luciferase inh inactive, HBB splicing inactive and Ub-GFP proteasome inactive.
`CCOC(=O)c1sc(NC(=O)c2ccc3ncsc3c2)nc1C` gave Luciferase inh inactive, HBB splicing inactive and Ub-GFP proteasome inactive.
`CCOc1ccc(-c2cc(C(=O)O)c3ccccc3n2)c(OCC)c1` gave GFP derepression inactive, Luciferase inh inactive, HBB splicing inactive and Ub-GFP proteasome inactive.
Screening Cc1ccc2[nH]c(-c3ccccc3)cc(=O)c2c1 returned GFP derepression inactive, Luciferase inh 5µM, HBB splicing inactive[0.0738 µM] and Ub-GFP proteasome inactive[9.17 µM].
For CC(C)Oc1ccc(C(=O)Nc2ccc(N(C)C)cc2)cc1 the results were GFP derepression inactive, Luciferase inh 3.2µM, HBB splicing inactive[0.0738 µM] and Ub-GFP proteasome inactive[9.17 µM].
`COC(=O)C1=C(C)N(Cc2ccccc2)[C@]23O[C@](C(=O)OC)(C(=O)N2C1c1ccccc1)C1CCOC(=O)C13` (some centres undefined) gave HBB splicing inactive[9.22 µM].
`COc1ccccc1Nc1nc(N)nc(CSc2nncn2C)n1` gave PK Bst inactive, GFP derepression inactive, Luciferase inh inactive and Ub-GFP proteasome inactive.
CN(C)c1ncc2nc(-c3cn(C)c4ccccc34)c(=O)n(C[C@H]3CCCO3)c2n1 was read as GFP derepression inactive[9.22 µM], Luciferase inh inactive[11.4 µM], HBB splicing inactive and Ub-GFP proteasome inactive.
`CN(C)/C=N/c1nc2ccc3c(c2s1)CCCC3` gave PK Bst inactive, GFP derepression inactive, Luciferase inh 10µM, HBB splicing inactive and Ub-GFP proteasome inactive.
`COc1ccc(CNc2ccnc(-c3ccccc3Cl)n2)c(OC)c1` gave GFP derepression inactive[9.22 µM], Luciferase inh inactive[2.29 µM], HBB splicing inactive and Ub-GFP proteasome inactive.
Screening COc1ccc(C)c2sc(N3CCCC3)nc12 returned GFP derepression inactive, Luciferase inh inactive, HBB splicing inactive and Ub-GFP proteasome inactive.
COc1ccc2cc3cc(C(=O)NCCN4CCN(Cc5ccccc5)CC4)oc3nc2c1 was read as PK Bst inconclusive, GFP derepression inactive, Luciferase inh inactive, HBB splicing inactive and Ub-GFP proteasome inactive.
